Test results published in PubChem BioAssay AID488969 (Vanderbilt High Throughput Screening Facility, 2010).
Whole data set: some 110,000 compounds, median “z-score” near -0.1, cut for the highest 2% near 2. The entries come from a sample that favours the highest values as a whole. Calls of active or inactive are those of the source.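 Rule for the calls: active = z-score in the third read window above 3 or below -3; inactive = the rest.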

Biological target: Metabotropic glutamate receptor 8 (Rattus norvegicus) (UniProt P70579)
Assay: rat mGluR8 modulators via GIRK flux, primary screen, cell-based, thallium flux, HTS (AID 488969)
Conditions: HEK293 rat mGluR8, GIRK (G protein-gated inwardly rectifying potassium channel) thallium flux, FluoZin2; at 10 µM; stronger effect = higher value

Metabotropic glutamate receptor 8 (Rattus norvegicus), sequence (P70579 whole entry, looked up): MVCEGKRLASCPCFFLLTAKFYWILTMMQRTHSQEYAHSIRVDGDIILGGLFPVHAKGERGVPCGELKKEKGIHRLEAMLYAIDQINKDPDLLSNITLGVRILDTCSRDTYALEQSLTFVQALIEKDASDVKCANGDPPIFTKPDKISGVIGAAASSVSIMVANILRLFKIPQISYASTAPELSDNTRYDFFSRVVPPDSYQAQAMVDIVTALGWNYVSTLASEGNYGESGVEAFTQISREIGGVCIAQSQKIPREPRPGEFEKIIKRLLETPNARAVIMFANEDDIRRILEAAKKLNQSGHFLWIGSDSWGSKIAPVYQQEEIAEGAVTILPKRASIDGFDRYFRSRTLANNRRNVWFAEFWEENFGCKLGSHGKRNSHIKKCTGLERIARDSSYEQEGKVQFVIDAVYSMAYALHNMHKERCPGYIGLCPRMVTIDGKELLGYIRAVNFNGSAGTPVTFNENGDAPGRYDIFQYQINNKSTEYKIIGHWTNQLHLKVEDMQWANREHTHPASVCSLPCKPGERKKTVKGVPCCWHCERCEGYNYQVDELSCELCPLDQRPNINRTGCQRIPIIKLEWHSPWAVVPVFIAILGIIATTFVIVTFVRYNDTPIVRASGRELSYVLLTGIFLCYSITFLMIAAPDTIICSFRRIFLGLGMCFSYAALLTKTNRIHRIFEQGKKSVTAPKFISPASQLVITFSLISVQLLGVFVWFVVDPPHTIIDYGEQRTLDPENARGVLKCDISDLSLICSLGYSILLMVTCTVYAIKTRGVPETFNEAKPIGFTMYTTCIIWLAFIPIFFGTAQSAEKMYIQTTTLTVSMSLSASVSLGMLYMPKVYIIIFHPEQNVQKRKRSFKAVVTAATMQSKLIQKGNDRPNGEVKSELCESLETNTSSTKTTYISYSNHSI

Structure (SMILES)	z-score
CCCCn1c(O)c(C(C)=NCCCn2ccnc2)c(=O)[nH]c1=O	2.03
CN(C)P1(N(C)C)=Nc2c(c(N)nn2C)C(c2ccccc2)=N1	1.2
CN(C)CCN=Cc1c(O)n(Cc2ccco2)c(=O)[nH]c1=O	0.184
CN1CCN(Cc2ccc(Br)s2)CC1	0.759
CN(C)CCOC(=O)c1cn(Cc2ccccc2)c2ccccc12	2.01
C=CCOC(=O)C1=C(C)OC(N)=C(C(=O)OCC)C12C(=O)N(CC(N)=O)c1ccccc12 (stereo not given)	-0.605
CCN1C(=O)C(=C/C=C/c2ccco2)C(=O)N(CC)C1=S	-0.628
CCCCN1C(=O)NC(=O)/C(=C/c2cnc(SC)nc2)C1=O	-0.221
Cc1nn(C2CCOC(C)(C)C2)c2c1C(c1ccc(OC(C)C)cc1)SCC(=O)N2 (stereo not given)	-0.843
Cc1ccc(C)c(C2(O)CC(C)N(C)CC2C)c1 (stereo not given)	0.0958
COC(=NC1CCCCC1)C(O)c1c[nH]c2ccccc12 (stereo not given)	-0.119
CN1CCC(N(C)c2nc(-c3ccccc3)nc3ccccc23)CC1	0.199
CCOC(=O)c1sc(/N=C/c2c(O)n(-c3cccc(C)c3)c(=O)[nH]c2=O)c(C#N)c1C	-0.627
N#Cc1cc(F)c(N2CCNCC2)cc1Cl	2.17
CSCc1nnc2n1-c1ccc(Cl)cc1C(c1ccccc1)=NC2	-0.724
Cc1[nH]c2c(Cl)cccc2c1CCN	0.371
Clc1cccc(N2CCNCC2)c1Cl	0.654
O=C1C2CCCN2C(c2ccc(Cl)cc2)N1c1ccccn1 (stereo not given)	2.77
CCN1C(=O)C(=Cc2cc(C)n(C3CC3)c2C)C(=O)N(CC)C1=S	-0.0808
O=C1C2CCCN2C(c2ccc(Cl)c(Cl)c2)N1c1ccccn1 (stereo not given)	-0.0899
CCCCN1C(=O)/C(=C/C=C/c2ccco2)C(=O)NC1=S	0.136
CCC(C)N1C(=O)/C(=C\c2ccc(N3CCCCCC3)cc2)C(=O)NC1=S (stereo not given)	-0.384
C/C(=N\Nc1ccccc1)c1c(O)n(C)c(=O)n(C)c1=O	3.74 (active)
CC(=NCC1CCCO1)c1c(O)n(-c2ccc(C)cc2)c(=O)[nH]c1=O (stereo not given)	2.68
CCOC(=O)c1c(C)n(CCOC)c2ccc(O)cc12	0.821
CCC(C)N1C(=O)/C(=C/c2ccc3c(c2)CCN3CCCCl)C(=O)NC1=S (stereo not given)	-0.358
CN(C)CC1CSCCC1(O)c1ccccc1 (stereo not given)	0.409
CCCNS(=O)(=O)c1ccc(OCC(=O)N2CCN(Cc3ccc4c(c3)OCO4)CC2)cc1	-0.266
CCCCCCN=C(C)c1c(O)n(CCCC)c(=O)[nH]c1=O	-2.32
c1cc2c(cc1CCNC1CCCCCC1)OCO2	0.232
